Source: PubChem BioAssay AID1159580 (chemical genetic matrix, 2015)
Hit rate of the full screen: of about 5,500 compounds, about 2,000 (36%) were called active. About 18% were inconclusive and are not listed. Rule as the data show it: active = normalized growth mostly below about 0.91 (no sharp cut-off); inconclusive = no clear call, values can overlap the other calls; inactive = mostly above about 0.92. This is one part of the list.

Test: chemical genetic growth profiling, strain panel (AID 1159580);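 also: tested at 20 µM; growth read once vehicle control cultures reached saturation at 30 °C; 1 = growth at the plate median or of vehicle wells; lower values mean less growth of the strain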
Conditions: S. cerevisiae deletion strains, growth OD

Measured: normalized growth

COc1cc(O)c(C(=O)c2ccccc2)cc1O
active: locus YDR392W, strain spt3, hits give low values 0.705 | locus YER155C, strain BEM2 (second series), hits give low values 0.764 | locus YLR262C, strain YPT6 (second series), hits give low values 0.768
inactive: locus YAL013W, strain DEP1, hits give low values 1.02 | locus YAL021C, strain ccr4, hits give low values 1.01 | locus YAL026C, strain drs2, hits give low values 0.963 | locus YAL030W, strain snc1, hits give low values 1.01 | locus YBL061C, strain skt5, hits give low values 1.01 | locus YBR009C, strain hhf1, hits give low values 0.969 | locus YBR021W, strain FUR4, hits give low values 1.07 | locus YBR023C, strain chs3, hits give low values 0.985 | locus YBR171W, strain sec66, hits give low values 1.01 | locus YBR229C, strain ROT2, hits give low values 1.02 | locus YBR231C, strain swc5, hits give low values 1.01 | locus YBR279W, strain paf1, hits give low values 0.988 | locus YCL011C, strain gbp2, hits give low values 0.971 | locus YCL016C, strain dcc1, hits give low values 0.965 | locus YCL029C, strain bik1, hits give low values 0.978 | locus YCL069W, strain vba3, hits give low values 0.996 | locus YCR088W, strain abp1, hits give low values 1 | locus YDL005C, strain med2, hits give low values 1.01 | locus YDL035C, strain GPR1, hits give low values 1.07 | locus YDL040C, strain nat1, hits give low values 1 | locus YDL074C, strain BRE1, hits give low values 1.01 | locus YDL101C, strain DUN1, hits give low values 0.998 | locus YDL185W, strain tfp1, hits give low values 0.972 | locus YDL192W, strain arf1, hits give low values 0.971 | locus YDR001C, strain nth1, hits give low values 1.02 | locus YDR069C, strain doa4, hits give low values 1.02 | locus YDR101C, strain arx1, hits give low values 1.01 | locus YDR137W, strain rgp1, hits give low values 0.857 | locus YDR159W, strain sac3, hits give low values 0.973 | locus YDR162C, strain NBP2, hits give low values 1.02 | locus YDR195W, strain ref2 1.03 | locus YDR297W, strain sur2, hits give low values 0.99 | locus YDR318W, strain mcm21, hits give low values 0.963 | locus YDR334W, strain swr1, hits give low values 1.03 | locus YDR335W, strain msn5, hits give low values 0.988 | locus YDR388W, hits give low values 0.979 | locus YDR502C, strain sam2, hits give low values 0.965 | locus YEL003W, strain gim4, hits give low values 0.985 | locus YEL037C, strain rad23, hits give low values 1.01 | locus YEL061C, strain CIN8 (second series), hits give low values 1.01 | locus YEL061C, strain CIN8, hits give low values 1.03 | locus YER015W, strain faa2, hits give low values 0.966 | locus YER016W, strain bim1, hits give low values 1 | locus YER110C, hits give low values 0.964 | locus YER111C, strain swi4, hits give low values 1.02 | locus YER155C, strain BEM2, hits give low values 1.01 | locus YER167W, strain BCK2, hits give low values 1 | locus YFR010W, strain ubp6, hits give low values 1.03 | locus YGL078C, strain dbp3, hits give low values 0.937 | locus YGL086W, strain mad1, hits give low values 0.974 | locus YGL167C, strain pmr1, hits give low values 0.999 | locus YGL173C, strain kem1, hits give low values 1 | locus YGL227W, strain vid30, hits give low values 1.01 | locus YGL240W, strain doc1, hits give low values 0.944 | locus YGL248W, strain PDE1, hits give low values 1.05 | locus YGL253W, strain hxk2, hits give low values 1.04 | locus YGR135W, strain pre9, hits give low values 0.923 | locus YGR252W, strain gcn5, hits give low values 1 | locus YHR013C, strain ard1, hits give low values 1.05 | locus YHR027C, strain rpn1, hits give low values 1.02 | locus YHR079C, strain IRE1 (second series), hits give low values 0.959 | locus YHR094C, strain hxt1, hits give low values 0.974 | locus YHR129C, strain ARP1, hits give low values 1.02 | locus YHR142W, strain chs7, hits give low values 1.01 | locus YHR200W, strain rpn10, hits give low values 0.968 | locus YIL066C, strain RNR3, hits give low values 1.03 | locus YIL073C, strain SPO22, hits give low values 1 | locus YIL125W, strain kgd1, hits give low values 1 | locus YIR030C, strain dcg1, hits give low values 0.976 | locus YJL092W, strain hpr5, hits give low values 1.01 | locus YJL095W, strain BCK1 (second series), hits give low values 0.996 | locus YJL095W, strain BCK1, hits give low values 0.978 | locus YJL115W, strain asf1, hits give low values 1.02 | locus YJL129C, strain trk1, hits give low values 0.948 | locus YJL134W, strain LCB3, hits give low values 1 | locus YJL154C, strain vps35, hits give low values 1.02 | locus YJL164C, strain tpk1, hits give low values 0.958 | locus YJL166W, strain qcr8, hits give low values 0.993 | locus YJL168C, strain set2, hits give low values 0.989 | locus YJL187C, strain SWE1 (second series), hits give low values 0.993 | locus YJL187C, strain SWE1, hits give low values 0.996 | locus YKL009W, strain mrt4, hits give low values 0.892 | locus YKL068W, hits give low values 0.982 | locus YKL085W, strain MDH1 (second series), hits give low values 0.97 | locus YKL085W, strain MDH1, hits give low values 0.97 | locus YKL160W, strain elf1, hits give low values 0.945 | locus YKR001C, strain vps1, hits give low values 1.01 | locus YKR026C, strain gcn3, hits give low values 1.02 | locus YKR091W, strain srl3, hits give low values 1.01 | locus YLL001W, strain dnm1, hits give low values 0.951 | locus YLL026W, hits give low values 1.01 | locus YLL041C, strain sdh2, hits give low values 1.01 | locus YLR027C, strain aat2, hits give low values 1.01 | locus YLR039C, strain RIC1, hits give low values 0.963 | locus YLR058C, strain SHM2, hits give low values 1.01 | locus YLR102C, strain apc9, hits give low values 0.97 | locus YLR221C, strain rsa3, hits give low values 0.988 | locus YLR258W, strain gsy2, hits give low values 0.962 | locus YLR268W, strain sec22, hits give low values 0.976 | locus YLR320W, strain mms22, hits give low values 0.944 | locus YLR330W, strain CHS5, hits give low values 1.02 | locus YLR342W, strain FKS1, hits give low values 0.993 | locus YLR357W, strain rsc2, hits give low values 0.994 | locus YLR370C, strain arc18, hits give low values 1 | locus YLR371W, strain rom2, hits give low values 0.966 | locus YLR384C, strain iki3, hits give low values 0.996 | locus YLR418C, strain cdc73, hits give low values 1.03 | locus YML016C, strain PPZ1, hits give low values 1.01 | locus YML032C, strain rad52, hits give low values 0.967 | locus YML120C, strain ndi1, hits give low values 0.965 | locus YML124C, strain tub3, hits give low values 0.97 | locus YMR058W, strain fet3, hits give low values 1.02 | locus YMR078C, strain ctf18, hits give low values 0.952 | locus YMR125W, strain sto1, hits give low values 1.01 | locus YMR129W, hits give low values 1 | locus YMR205C, strain PFK2, hits give low values 0.991 | locus YMR223W, strain ubp8, hits give low values 0.932 | locus YMR231W, strain pep5, hits give low values 1.01 | locus YMR307W, strain GAS1, hits give low values 1.19 | locus YNL067W, strain RPL9B, hits give low values 1.01 | locus YNL071W, strain lat1, hits give low values 0.982 | locus YNL209W, strain ssb2, hits give low values 0.947 | locus YNL233W, strain BNI4, hits give low values 1.04 | locus YNL248C, strain rpa49, hits give low values 1.03 | locus YNL250W, strain rad50, hits give low values 0.924 | locus YNL271C, strain bni1, hits give low values 0.951 | locus YNL298W, strain CLA4, hits give low values 0.995 | locus YNL307C, strain MCK1, hits give low values 0.971 | locus YNL322C, strain KRE1 (second series), hits give low values 0.973 | locus YNR049C, strain mso1, hits give low values 1.03 | locus YNR052C, strain pop2, hits give low values 0.96 | locus YOL012C, strain htz1 1.3 | locus YOL147C, strain pex11, hits give low values 0.979 | locus YOR001W, strain rrp6, hits give low values 0.995 | locus YOR061W, strain CKA2, hits give low values 1.01 | locus YOR069W, strain VPS5, hits give low values 0.999 | locus YOR070C, strain gyp1, hits give low values 0.983 | locus YOR080W, strain dia2, hits give low values 1.02 | locus YOR083W, strain WHI5, hits give low values 0.933 | locus YOR106W, strain vam3, hits give low values 0.917 | locus YOR136W, strain idh2, hits give low values 0.977 | locus YOR144C, strain elg1, hits give low values 0.976 | locus YOR184W, strain ser1, hits give low values 1.07 | locus YOR265W, strain rbl2, hits give low values 1.01 | locus YOR270C, strain vph1, hits give low values 0.974 | locus YOR290C, strain snf2, hits give low values 0.946 | locus YOR316C, strain cot1, hits give low values 0.958 | locus YPL051W, strain arl3, hits give low values 0.924 | locus YPL078C, strain atp4, hits give low values 0.952 | locus YPL106C, strain sse1, hits give low values 0.943 | locus YPL240C, strain hsp82, hits give low values 0.997 | locus YPR119W, strain clb2, hits give low values 0.95 | locus YPR141C, strain kar3, hits give low values 0.96 | locus YPR163C, strain tif3, hits give low values 0.94 | locus YPR167C, strain met16, hits give low values 0.953 | strain wtn01, hits give low values 0.998
